For 56 molecules, inhibition results are on record in PubChem BioAssay AID652257 (The Scripps Research Institute Molecular Screening Center, 2013).

Molecules are shown by their SMILES. In all, about 370,000 compounds went through this assay and about 4,800 (1.3%) were called active.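 The calls were made as follows: active = inhibition above about 21% made by adding two undisclosed values (limit read from the data); inactive = the rest.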 What follows is part of a selection rich in actives, with near analogues and random picks from the rest.

This experiment deals with Protein arginine N-methyltransferase 1 (Homo sapiens) (UniProt Q99873). Nature of the experiment: human PRMT1 activity-probe blockers – biochemical, fluorescence polarization, primary screen (AID 652257). The following applies: recombinant PRMT1, activity-based probe fluorescence polarization; at 2.79 µM; stronger effect = higher value. Background: Fluorescence polarisation rises when a labelled molecule tumbles more slowly, as on binding a larger partner.
Protein arginine N-methyltransferase 1 (Homo sapiens), sequence (Q99873 whole entry, looked up): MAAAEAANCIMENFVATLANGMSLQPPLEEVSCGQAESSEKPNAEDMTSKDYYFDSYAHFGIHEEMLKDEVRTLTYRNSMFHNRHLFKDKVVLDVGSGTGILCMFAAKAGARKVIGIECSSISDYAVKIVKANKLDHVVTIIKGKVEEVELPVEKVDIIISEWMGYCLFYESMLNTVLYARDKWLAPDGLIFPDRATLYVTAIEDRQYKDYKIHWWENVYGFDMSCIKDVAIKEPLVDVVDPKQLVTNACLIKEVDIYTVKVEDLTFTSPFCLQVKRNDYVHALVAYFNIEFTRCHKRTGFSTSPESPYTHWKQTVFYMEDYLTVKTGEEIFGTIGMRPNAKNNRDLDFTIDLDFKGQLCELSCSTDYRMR
In the case of `CN(C(=O)c1cccc(NC(=O)Cc2cccc([N+](=O)[O-])c2)c1)C1CCCCC1`, the inhibition was -0.61% (inactive).

`O=C(CCN1C(=O)c2ccccc2C1=O)NCCCn1ccnc1`: the inhibition is 1.79% (inactive).

`C[C@@H]1COc2cccc(N3CCCC3)c2S(=O)(=O)N1C`: the inhibition is 10.8% (inactive).

Take `O=C(COC(=O)c1ccc2c(c1)OCCO2)NCc1ccccc1Cl`: the inhibition is -2.85% (inactive).

In the case of `CCN1/C(=C\c2ccc3ccccc3[n+]2CC)Sc2cc(C)ccc21`, the inhibition was -5.01% (inactive).

`CCCCOCCCNC(=O)C[C@H]1C[C@@]2(C(=O)OC)C(=C[C@H](COCc3ccccc3)O[C@@H]2C)N(Cc2cccc3ccccc23)C1=O`: the inhibition was -1.04% (inactive).

For the molecule `Nn1c(SCC(=O)Nc2cccc3ccccc23)nnc1-c1cc(-c2ccc(F)cc2)n[nH]1`, the inhibition was 2.17% (inactive).

Turning to `Cn1c(=O)c([N+](=O)[O-])c(Oc2ccccc2)c2ccccc21`, the inhibition is 5.71% (inactive).

Turning to `CSc1c(SCc2ccccc2)cnn(Cc2ccccc2)c1=O`, the inhibition is 42.6% (active).

For `CCOCCn1c(C(C)C)nc2ccccc21`, the inhibition was -1.59% (inactive).

Turning to `COc1ccc(C(=O)OCC(=O)Nc2ccc3[nH]c(=O)[nH]c3c2)c(OC)c1OC`, the inhibition is 3.04% (inactive).

For `O=C(O)CCC(=O)N(Cc1ccccc1)Cc1ccccc1`, the inhibition is -4.57% (inactive).

Turning to `Cc1sc2nc(SCC(=O)c3ccc(O)c(O)c3)n(Cc3ccco3)c(=O)c2c1C`, the inhibition was 25.1% (active).

As for `CC1(C)CC(CNCCC(c2ccc(F)cc2)c2ccco2)CCO1` (stereo unspecified), the inhibition is -2.86% (inactive).

Turning to `Clc1ccccc1CSc1nnc(-c2ccco2)c(-c2ccco2)n1`, the inhibition was 45.8% (active).

In the case of `CN(C)S(=O)(=O)c1ccc(Cl)c(NC(=O)COC(=O)CC(NC(N)=O)c2ccc(Cl)cc2)c1` (stereo unspecified), the inhibition was -6.61% (inactive).

Take `O=C(Nc1nc(-c2ccco2)c(-c2ccco2)s1)c1ccco1`: the inhibition was 51.8% (active).

As for `O=C(/C=C/c1ccc([N+](=O)[O-])o1)NNC(=O)c1ccc(F)cc1`, the inhibition was 5.67% (inactive).

As for `CCOC(=O)[C@]12CCCC=C1N(Cc1ccc(OC)cc1)C(=O)[C@@H]2CC(=O)N1CCOCC1`, the inhibition is -1.02% (inactive).

In the case of `COc1ccc(Cl)cc1C=CC=NNC(=O)c1ccncc1`, the inhibition is -0.1% (inactive).

Consider `Cc1ccc(-n2c(SCC(=O)Nc3ccc(S(=O)(=O)Nc4nccs4)cc3)nnc2-c2cccnc2)cc1`, for which the inhibition is -3.77% (inactive).

`COc1ccc(CCN2C(=O)CC(N3CCC(C(N)=O)CC3)C2=O)cc1OC` (stereo unspecified): the inhibition is 39.3% (active).

For the molecule `CC12CCC(C(=O)N(CCC#N)CCC#N)(CC1=O)C2(C)C` (stereo unspecified), the inhibition was -1.4% (inactive).

In the case of `CCNC(=O)COc1cc(C)c(Br)c(C)c1`, the inhibition is -2.57% (inactive).

With `O=C(NN1C(=O)C2C3C=CC(O3)C2C1=O)c1ccncc1` (stereo unspecified), the inhibition is 3.88% (inactive).

Regarding `CN(C(N)=NC(=O)/C=C/c1ccccc1)C(C#Cc1ccccc1)Cc1ccccc1` (stereo unspecified), the inhibition is -2.71% (inactive).

Take `O=C(COC(=O)Cn1[nH]c(=O)c2ccccc2c1=O)Nc1ncc(Cl)cc1Cl`: the inhibition is -0.63% (inactive).

For the molecule `CC1CCN(C(=S)NC(=O)c2ccccc2Br)CC1`, the inhibition was -1.71% (inactive).

On to `CCOC(=O)c1cc2n(c1N)-c1ccccc1C2=O`, for which the inhibition was 29.4% (active).

For `Cc1cccc(NC(=O)COC(=O)CCc2ccccc2)c1C`, the inhibition was -1.61% (inactive).

For `CC(C)OC(=O)c1sc2nc3c(cc2c1N)C(=O)CCC3`, the inhibition is 0.71% (inactive).

Regarding `Cc1ccc2nc(N3C(=O)C(O)=C(C(=O)c4ccco4)C3c3cccc(O)c3)sc2c1` (stereo unspecified), the inhibition is 24% (active).

As for `Cc1ccc(NC(=O)CCC(=O)c2ccc(Br)cc2)cc1`, the inhibition is -1.58% (inactive).

As to `O=C(c1c[nH]c2ccccc12)N1CCC(Oc2cccnc2)CC1`, the inhibition was -5.2% (inactive).

`Cc1ccc(NC(=O)Cn2sc3ccccc3c2=O)cc1`: the inhibition was 91.8% (active).

On to `CCC(C)c1ccc(NC(=S)N2CCCC2)cc1` (stereo unspecified), for which the inhibition is 2.33% (inactive).

Regarding `CNC(=O)NC(=O)CSc1nnc(-c2ccc(F)cc2)n1CC1CCCO1` (stereo unspecified), the inhibition was 2.71% (inactive).

Regarding `CSc1ccccc1NC(=O)CN(C)CC(=O)Nc1ccc(Cl)cc1[N+](=O)[O-]`, the inhibition was -1.57% (inactive).

For `CCCCCN1CCCCC(NC(=O)C(C)CCC)C1=O` (stereo unspecified), the inhibition is 3.28% (inactive).

Take `C[C@@H](NC(=O)OC(C)(C)C)c1nnc(S(=O)(=O)Cc2ccccc2)o1`: the inhibition was 21.3% (active).

Turning to `O=C(N[C@H](C(=O)N1CCC[C@H]1C(=O)NCCc1ccccc1Cl)c1ccccc1)c1ccccc1`, the inhibition was 4.7% (inactive).

As for `CCCOc1ccc(Oc2c(Cl)cnn(Cc3cccc4ccccc34)c2=O)cc1`, the inhibition is 1.97% (inactive).

`Cc1ccc(C(=O)C2CCN(CC(=O)NCCC(C)C)CC2)cc1`: the inhibition was 4.05% (inactive).

Regarding `CCOC(=O)[C@]12CCCC3=C1N(CCC3)C(=O)[C@@H](CC(=O)NCc1cccs1)C2`, the inhibition was 1.5% (inactive).

For `CCCN(CCC)S(=O)(=O)c1cc2c(cc1Br)CCN2C(=O)CC`, the inhibition was -3.61% (inactive).

Regarding `COc1ccc(C)cc1NC(=O)CSc1nc(SC)ns1`, the inhibition was 16% (inactive).

For `CCN1C(=O)N[C@@H]2C[C@H](C(=O)N3CCCC3)[C@H](C)[C@H](c3ccccc3)C[C@@H]21`, the inhibition is -4.4% (inactive).

As for `CC(=O)Oc1ccc(N(C(C)=O)S(=O)(=O)c2ccc3ccccc3c2)cc1Br`, the inhibition was -3.71% (inactive).

Consider `Clc1ccc(-n2c(COc3ccccc3)nnc2SCc2nc3ccccc3[nH]2)cc1`, for which the inhibition was 4.16% (inactive).

Consider `CCC(=O)OCCCN1C(=O)CCC12CCC(c1ccccc1)CC2` (stereo unspecified), for which the inhibition is 0.61% (inactive).

For the molecule `CN(CC(=O)Nc1ccc(C(N)=O)cc1)S(=O)(=O)c1ccc2c(c1)OCCO2`, the inhibition is -3.91% (inactive).

On to `CCOC(=O)N1CCN(C(c2cccnc2)c2ccc3cccnc3c2O)CC1` (stereo unspecified), for which the inhibition is 26.1% (active).

Regarding `O=C(O)CCn1c(O)c(C=C2N=c3ccccc3=N2)sc1=S`, the inhibition was 29.5% (active).

On to `C/C(CC(=O)N1CCN(C=O)CC1)=N\NC(=O)c1ccc(Br)cc1`, for which the inhibition was 2.11% (inactive).

With `COC(=O)[C@]12C[C@H](CC(=O)NCCCN3CCCC3=O)C(=O)N(CCc3ccc(OC)c(OC)c3)C1=C[C@H](COCc1ccccc1)O[C@@H]2C`, the inhibition is -1.4% (inactive).

As to `C=C(C)CNC(=S)/N=c1\scc(C)n1CC`, the inhibition is 2.72% (inactive).

By inhibition is commonly meant the relative decrease from the control value, in per cent.
